This is an account of results in PubChem BioAssay (EPA / NIEHS).

Records with an inconclusive call do not appear. Activity calls are given as the source filed them. The calls were made as follows, unless noted: active = hit-call score of the fitted dose curve at least 0.9, where 1 is the maximum; inconclusive = response in the unintended direction; inactive = score below 0.9.

Experiment [1] has as its target Aryl hydrocarbon receptor (Homo sapiens) (UniProt P35869). Put plainly: ATG_Ahr_CIS: Attagene CIS-FACTORIAL HepG2 Assay for human Aryl Hydrocarbon Receptor (Ahr) (AID 2282930; active = hit-call score of the fitted dose curve at least 0.9, where 1 is the maximum; inactive = score below 0.9). The conditions noted are these: HepG2 AhR cis-factorial reporter transcription; actives raise or lower the signal. A digest of the protocol:
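Transient MRTU transfection of HepG2 → 24 h compound exposure → total RNA, oligo(dT) RT → PCR, 6-FAM extension, HpaI cut → CE fluorescence. DMSO = baseline; bidirectional curve fit.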

For experiment [2], the target named is Estrogen receptor beta (Homo sapiens) (UniProt Q92731). The experiment can be described thus: OT_ER_ERbERb_0480: Odyssey Thera (OT) 8-hour HEK293T Protein-Complementation Assay for Estrogen Receptor-beta/-beta Homodimer (AID 2283357).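 Also: active means signal gain over DMSO baseline.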 An outline of the steps: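 ER-beta LBD homodimer PCA stably expressed in HEK293T; 8 h compound exposure, then formaldehyde fixation and Draq5 staining. Gain in nuclear/cytoplasmic fluorescence intensity versus DMSO vehicle, read on laser scanning cytometer.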

Experiment [3] has the same target. Put plainly: OT_ER_ERbERb_1440: Odyssey Thera (OT) 24-hour HEK293T Protein-Complementation Assay for Estrogen Receptor-beta/-beta Homodimer (AID 2283380).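 Also: scored as signal increase over DMSO baseline for both agonists and antagonists.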 An outline of the steps: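 Fluorescence increase, nuclear for agonists or whole-cell for antagonists, relative to DMSO vehicle, quantified by laser scanning cytometer after fixation and Draq5 staining. Readout from 24 h treatment of HEK293T cells carrying complementation-paired ER beta LBD (aa 310-547).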

The target in experiment [4] is Retinoic acid receptor RXR-alpha (Homo sapiens) (UniProt P19793). The experiment can be described thus: OT_NURR1_NURR1RXRa_1440: Odyssey Thera (OT) 24-hour HEK293T Protein Complementation Assay for Nurr1/retinoid X receptor (RXR) (AID 2283386). An outline of the steps:
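Gain in fluorescence, fitted relative to DMSO, reflects Nurr1–RXRα association in HEK293T cells after 24 h dosing. Bait and prey are each linked to a reporter-protein fragment that reassembles on interaction.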

Experiment [5] in a line: ACEA_AR_agonist_AUC_viability: ACEA Biosciences xCELLigence Real-Time Cell Analysis on Androgen Receptor Agonism for Viability (AID 2283775). A digest of the protocol:
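22Rv1 cells; impedance growth kinetics; 8-pt 1:4 dilutions from 100 uM top final, ≤0.5% DMSO; n = 2; 80 h read; AUC viability, loss-of-signal vs DMSO.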

Experiment [6] can be described thus: ACEA_AR_antagonist_AUC_viability: ACEA Biosciences xCELLigence Real-Time Cell Analysis on Androgen Receptor Antagonism for Viability (AID 2283776).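 Also: 22Rv1 human prostate cancer cells growing on impedance electrode plates; area under impedance growth curve at 80 h after dosing as viability; hits lower the growth signal relative to DMSO meaning cytotoxicity.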 A digest of the protocol:
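Real-time electrical impedance tracks 22Rv1 proliferation after continuous compound exposure (top 100 uM final, 1:4 steps, 8 concentrations). The 80 h area-under-curve serves as the cytotoxicity readout relative to DMSO.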

For experiment [7], the target named is Nuclear receptor subfamily 4 group A member 2 (Homo sapiens) (UniProt P43354). Put plainly: ATG_NURR1_TRANS: Attagene TRANS-FACTORIAL HepG2 Assay for human Nuclear Receptor Related Protein 1 (NURR1) (AID 2282985). The conditions noted are these: HepG2 Attagene TRANS reporter, mRNA readout. A digest of the protocol: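 Reporter transcript induction, measured by RT-PCR with fluorescent labelling, HpaI digestion and capillary electrophoresis, after 24 hr dosing of human HepG2 cells transiently expressing an exogenous NR-Gal4 fusion with GAL4-UAS-driven reporters; DMSO as baseline.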

The nature of experiment [8]: CCTE_Harrill_HTTr_CellCount_MCF7: CCTE's Cell Proliferation Assessment for the High-Throughput Transcriptomics (HTTr) Platform, Harrill Lab (AID 2284012).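 Also: cells exposed to compound for six hours; intended direction is loss of nuclei count meaning fewer cells.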 A digest of the protocol: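 Cell count from high-content imaging of Hoechst-labeled nuclei serves as viability/growth readout. Chemicals were applied to MCF-7 cells in eight concentrations for six hours, with fitting in both directions relative to DMSO.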

The nature of experiment [9]: ATG_ERE_CIS: Attagene CIS-FACTORIAL HepG2 Assay for Estrogen Response Element (ERE) (AID 2282940; active = hit-call score of the fitted dose curve at least 0.9, where 1 is the maximum; inactive = score below 0.9). Particulars: HepG2 ERE cis-reporter, Attagene RNA transcript; actives raise or lower the signal. An outline of the steps:
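Cells used were human hepatoma HepG2, transfected with multiple reporter transcription units under cis-regulatory promoters. Reporter mRNA, read 24 h post-dosing via fluorescent RT-PCR products on capillary electrophoresis, was fitted bidirectionally relative to DMSO.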

In experiment [10] the target is human Retinoic Acid Receptor gamma (RARg), RARG (gene 5916) (UniProt P13631). The experiment can be described thus: ATG_RARg_TRANS: Attagene TRANS-FACTORIAL HepG2 Assay for human Retinoic Acid Receptor gamma (RARg) (AID 2283009). A digest of the protocol: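 Transactivation of exogenous RARg-Gal4 fusion measured as reporter transcript induction after 24 h in transfected HepG2 cells. RNA reverse-transcribed, amplified, fluorescently labeled and resolved by capillary electrophoresis; increase relative to DMSO.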

Experiment [11] addresses Estrogen-related receptor gamma (Homo sapiens) (UniProt P62508). The experiment can be described thus: ATG_ERRg_TRANS: Attagene TRANS-FACTORIAL HepG2 Assay for human Estrogen-Related Receptor gamma (ERRg) (AID 2282977).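 Also: hits increase reporter signal over DMSO so potencies reflect activators.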 The conditions noted are these: HepG2 Attagene TRANS reporter, ERRg transactivation. An outline of the steps:
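Exogenous NR-Gal4 chimera activity measured as reporter transcript induction after 24 h in transiently transfected HepG2 cells. RNA reverse-transcribed, PCR-amplified, 6-FAM-labelled and resolved by capillary electrophoresis; increase over DMSO baseline.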

Experiment [12] addresses Steroid hormone receptor ERR1 (Homo sapiens) (UniProt P11474). The experiment can be described thus: ATG_ERRa_TRANS: Attagene TRANS-FACTORIAL HepG2 Assay for human Estrogen-Related Receptor alpha (ERRa) (AID 2282971). Particulars: HepG2 Attagene TRANS reporter, ERRa transactivation. A digest of the protocol:
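Reporter transcript induction was quantified by RT-PCR and capillary electrophoresis of FAM-labelled, HpaI-cut products after 24 h treatment of HepG2 cells carrying transiently transfected GAL4-UAS reporter units and an exogenous ERRa-Gal4 fusion; activity scored as increase over DMSO.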

Sequence of Nuclear receptor subfamily 4 group A member 2 (Homo sapiens) (P43354 whole entry, looked up, the tested form may be a part): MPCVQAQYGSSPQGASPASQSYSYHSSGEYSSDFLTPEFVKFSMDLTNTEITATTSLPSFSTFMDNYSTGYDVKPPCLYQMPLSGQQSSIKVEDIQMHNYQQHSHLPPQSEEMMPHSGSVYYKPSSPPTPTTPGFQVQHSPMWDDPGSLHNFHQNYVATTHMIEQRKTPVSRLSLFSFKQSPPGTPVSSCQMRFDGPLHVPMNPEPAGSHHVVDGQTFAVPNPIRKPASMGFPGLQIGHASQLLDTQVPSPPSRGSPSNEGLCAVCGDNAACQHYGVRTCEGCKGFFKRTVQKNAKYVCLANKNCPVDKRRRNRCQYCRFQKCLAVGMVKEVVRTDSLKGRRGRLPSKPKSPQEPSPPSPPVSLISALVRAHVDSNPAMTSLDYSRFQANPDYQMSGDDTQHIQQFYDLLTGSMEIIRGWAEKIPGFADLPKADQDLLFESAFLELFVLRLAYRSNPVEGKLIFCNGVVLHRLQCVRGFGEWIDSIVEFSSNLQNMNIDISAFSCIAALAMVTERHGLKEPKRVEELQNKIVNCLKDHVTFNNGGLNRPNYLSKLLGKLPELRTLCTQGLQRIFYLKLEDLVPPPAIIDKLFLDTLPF
Sequence of Retinoic acid receptor RXR-alpha (Homo sapiens) (P19793 whole entry, looked up, the tested form may be a part): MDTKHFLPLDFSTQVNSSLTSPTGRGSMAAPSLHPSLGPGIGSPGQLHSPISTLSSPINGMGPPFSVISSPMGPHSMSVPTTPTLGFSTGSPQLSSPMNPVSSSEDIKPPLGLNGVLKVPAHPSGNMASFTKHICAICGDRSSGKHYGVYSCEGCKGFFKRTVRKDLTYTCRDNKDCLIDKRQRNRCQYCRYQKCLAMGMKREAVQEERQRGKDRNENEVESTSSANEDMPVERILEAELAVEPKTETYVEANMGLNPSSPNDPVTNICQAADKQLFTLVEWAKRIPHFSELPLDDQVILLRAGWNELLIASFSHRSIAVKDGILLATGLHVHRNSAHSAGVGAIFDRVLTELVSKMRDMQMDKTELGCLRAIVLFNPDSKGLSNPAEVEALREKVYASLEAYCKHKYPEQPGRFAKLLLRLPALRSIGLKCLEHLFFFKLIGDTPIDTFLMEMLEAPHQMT
Sequence of Aryl hydrocarbon receptor (Homo sapiens) (P35869 whole entry, looked up): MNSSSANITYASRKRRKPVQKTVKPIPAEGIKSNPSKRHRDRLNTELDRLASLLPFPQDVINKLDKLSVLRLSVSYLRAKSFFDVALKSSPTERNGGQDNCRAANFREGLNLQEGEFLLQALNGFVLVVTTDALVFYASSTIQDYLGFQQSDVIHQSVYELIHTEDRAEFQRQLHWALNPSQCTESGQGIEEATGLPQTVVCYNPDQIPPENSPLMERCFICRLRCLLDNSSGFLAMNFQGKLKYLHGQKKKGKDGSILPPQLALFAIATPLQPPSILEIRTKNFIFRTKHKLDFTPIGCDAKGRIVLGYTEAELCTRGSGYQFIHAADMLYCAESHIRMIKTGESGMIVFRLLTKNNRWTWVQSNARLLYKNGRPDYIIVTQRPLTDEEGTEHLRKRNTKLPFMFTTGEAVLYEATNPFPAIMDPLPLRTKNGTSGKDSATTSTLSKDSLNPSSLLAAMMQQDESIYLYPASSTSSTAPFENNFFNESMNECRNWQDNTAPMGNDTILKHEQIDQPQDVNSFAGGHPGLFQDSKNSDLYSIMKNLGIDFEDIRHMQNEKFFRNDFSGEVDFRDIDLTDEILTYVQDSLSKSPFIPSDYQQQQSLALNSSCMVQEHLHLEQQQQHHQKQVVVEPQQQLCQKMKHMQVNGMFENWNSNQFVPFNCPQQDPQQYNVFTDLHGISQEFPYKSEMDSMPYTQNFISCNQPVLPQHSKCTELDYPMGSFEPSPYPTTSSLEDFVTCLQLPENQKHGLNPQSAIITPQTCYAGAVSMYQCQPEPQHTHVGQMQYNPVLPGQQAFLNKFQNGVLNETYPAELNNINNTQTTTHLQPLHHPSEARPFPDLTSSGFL
Sequence of human Retinoic Acid Receptor gamma (RARg), RARG (gene 5916) (P13631 whole entry, looked up, the tested form may be a part): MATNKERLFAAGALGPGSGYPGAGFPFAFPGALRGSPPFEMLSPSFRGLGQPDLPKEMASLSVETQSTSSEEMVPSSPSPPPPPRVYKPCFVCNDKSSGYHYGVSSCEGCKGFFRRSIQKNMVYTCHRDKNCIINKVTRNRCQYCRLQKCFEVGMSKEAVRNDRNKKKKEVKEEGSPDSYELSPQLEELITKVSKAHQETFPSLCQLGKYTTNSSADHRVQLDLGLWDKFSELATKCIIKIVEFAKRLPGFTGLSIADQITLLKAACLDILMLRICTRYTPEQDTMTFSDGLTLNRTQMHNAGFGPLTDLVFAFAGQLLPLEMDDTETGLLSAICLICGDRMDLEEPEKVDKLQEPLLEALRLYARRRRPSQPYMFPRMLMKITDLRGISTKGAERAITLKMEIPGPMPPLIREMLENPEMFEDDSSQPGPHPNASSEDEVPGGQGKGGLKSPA
Sequence of Estrogen receptor beta (Homo sapiens) (Q92731 whole entry, looked up, the tested form may be a part): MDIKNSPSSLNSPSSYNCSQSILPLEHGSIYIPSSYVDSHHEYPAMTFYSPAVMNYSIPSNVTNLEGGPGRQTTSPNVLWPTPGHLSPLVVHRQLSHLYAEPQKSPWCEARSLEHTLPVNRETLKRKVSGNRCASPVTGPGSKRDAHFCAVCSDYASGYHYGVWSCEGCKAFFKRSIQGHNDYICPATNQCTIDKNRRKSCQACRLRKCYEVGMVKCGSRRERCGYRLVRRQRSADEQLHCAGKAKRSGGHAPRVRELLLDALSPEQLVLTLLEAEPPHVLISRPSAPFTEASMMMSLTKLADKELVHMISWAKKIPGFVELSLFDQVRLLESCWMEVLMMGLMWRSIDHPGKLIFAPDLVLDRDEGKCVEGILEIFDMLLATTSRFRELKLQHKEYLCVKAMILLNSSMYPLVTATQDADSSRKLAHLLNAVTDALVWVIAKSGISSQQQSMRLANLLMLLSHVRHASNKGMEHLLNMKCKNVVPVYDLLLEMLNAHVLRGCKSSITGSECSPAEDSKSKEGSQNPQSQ
Sequence of Estrogen-related receptor gamma (Homo sapiens) (P62508 whole entry, looked up, the tested form may be a part): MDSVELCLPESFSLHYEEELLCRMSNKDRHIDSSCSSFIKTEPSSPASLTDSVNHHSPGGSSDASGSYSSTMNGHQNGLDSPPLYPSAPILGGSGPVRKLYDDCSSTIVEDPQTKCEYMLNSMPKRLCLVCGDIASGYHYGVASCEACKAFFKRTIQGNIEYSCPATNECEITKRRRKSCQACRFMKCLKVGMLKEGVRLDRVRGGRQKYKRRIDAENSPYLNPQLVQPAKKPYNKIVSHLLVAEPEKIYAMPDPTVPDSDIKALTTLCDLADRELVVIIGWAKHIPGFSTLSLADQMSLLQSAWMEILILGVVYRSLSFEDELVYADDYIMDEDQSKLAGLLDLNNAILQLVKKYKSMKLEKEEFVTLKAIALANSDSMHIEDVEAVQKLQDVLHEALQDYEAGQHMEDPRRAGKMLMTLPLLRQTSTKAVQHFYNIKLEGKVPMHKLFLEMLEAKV
Sequence of Steroid hormone receptor ERR1 (Homo sapiens) (P11474 whole entry, looked up, the tested form may be a part): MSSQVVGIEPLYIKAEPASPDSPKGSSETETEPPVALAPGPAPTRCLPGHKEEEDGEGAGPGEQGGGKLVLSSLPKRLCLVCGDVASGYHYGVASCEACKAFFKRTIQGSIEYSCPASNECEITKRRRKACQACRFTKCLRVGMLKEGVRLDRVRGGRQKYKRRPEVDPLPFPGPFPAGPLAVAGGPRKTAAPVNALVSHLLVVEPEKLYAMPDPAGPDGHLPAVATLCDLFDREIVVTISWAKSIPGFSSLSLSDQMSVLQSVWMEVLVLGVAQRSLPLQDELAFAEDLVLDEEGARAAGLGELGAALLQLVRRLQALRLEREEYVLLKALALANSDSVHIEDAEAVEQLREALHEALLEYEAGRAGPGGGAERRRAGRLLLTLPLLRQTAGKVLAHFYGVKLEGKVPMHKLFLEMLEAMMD

In the case of `Cc1cc(C)c(S(=O)(=O)O)cc1N=Nc1cc(S(=O)(=O)O)c2ccccc2c1O`, in experiment [1], the concentration at half-maximal activity (AC50) (usually the concentration at which the activity in the assay is half-maximal) was 42.4 µM (active). In addition, the outcome in experiment [2], in experiment [3], in [4], in [5] and in [6] was inactive.
As to `F[B-](F)(F)F`, the result in experiment [1], in [4], in experiment [5] and in experiment [6] was inactive.
Take `CCCCCCCCCCCCCC`: the outcome in experiment [1], in experiment [7] and in experiment [8] was inactive.
Consider `Oc1ccc(Cl)cc1C1CCCC1`, for which the AC50 in experiment [9] was 8.73 µM (active); in experiment [7], 8.65 µM (active). The molecule was called inactive in experiment [8].
Consider `CCCC(=O)OC/C=C(\C)CCC=C(C)C`, for which the call in [9] and in [7] was inactive.
With `CCCC(=O)OC`, the call in experiment [9] was inactive.
As to `COc1ccccc1OCC(O)CO` (stereo unspecified), the call in [1] was inactive.
For `C[C@H]1C[C@H]2[C@@H]3CCC4=CC(=O)C=C[C@]4(C)[C@@]3(F)[C@@H](O)C[C@]2(C)[C@@]1(O)C(=O)CO`, in experiment [1], the AC50 is 44.6 µM (active).
As for `O=C(O)c1ccccc1C(=O)O`, the call in experiment [9], in [4], in [5] and in experiment [6] was inactive.
For `CC(O)(P(=O)(O)O)P(=O)(O)O`, the molecule was classed as inactive in experiment [1].
With `CC1=C(CC=O)C(C)(C)CCC1`, the molecule was classed as inactive in [1].
Take `CC(C)CC(=O)O`: the molecule was called inactive in experiment [9] and in experiment [10].
As for `NC(=O)c1ccc(N)cc1`, the call in experiment [9] and in experiment [11] was inactive.
For the molecule `CC(C)(Oc1ccc(Cl)cc1)C(=O)O`, in experiment [1], the result was inactive.
Consider `C[Si](C)(C)O[Si](C)(C)O[Si](C)(C)C`, for which the call in [1], in [2], in experiment [3], in experiment [4], in experiment [5] and in [6] was inactive.
As to `CCc1cc(C(N)=S)ccn1`, in experiment [8], the call was inactive.
With `O=C1NC(=O)[C@@H]2CC=CC[C@H]12`, the result in [12] was inactive.
With `Clc1ccccn1`, the call in experiment [10] and in experiment [8] was inactive.
For the molecule `CCCCCC1CCCC(=O)O1` (stereo unspecified), the call in [12], in [11] and in experiment [10] was inactive.
In the case of `CCCCOC(=O)COc1ccc(Cl)cc1Cl`, the molecule was called inactive in experiment [4], in [5] and in experiment [6].
As for `O=[N+]([O-])c1ccc2nc[nH]c2c1`, the result in experiment [9] and in [7] was inactive.
Turning to `c1cc[c]([Bi]([c]2ccccc2)[c]2ccccc2)cc1`, in [9], the AC50 was 6.83 µM (active).
